Test results taken from PubChem BioAssay AID1159580 (chemical genetic matrix, 2015).
Out of some 5,500 compounds screened, about 2,000 (36%) were called active. Roughly 18% stayed inconclusive and do not appear here. Rule as the data show it: active = normalized growth mostly below about 0.91 (no sharp cut-off); inconclusive = no clear call, values can overlap the other calls; inactive = mostly above about 0.92. The list shows a part of the results.

Assay: chemical genetic growth profiling, strain panel (AID 1159580);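 also: tested at 20 µM; growth read once vehicle control cultures reached saturation at 30 °C; 1 = growth at the plate median or of vehicle wells; lower values mean less growth of the strain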
Details: S. cerevisiae deletion strains, growth OD

Measured: normalized growth

O=C1c2ccc(O)c(O)c2C(=O)c2c(O)ccc(O)c21
inactive: locus YBR021W, strain FUR4, stronger effect = lower value 1.01 | locus YBR229C, strain ROT2, stronger effect = lower value 1.01 | locus YCL029C, strain bik1, stronger effect = lower value 1 | locus YDL035C, strain GPR1, stronger effect = lower value 1.03 | locus YDL074C, strain BRE1, stronger effect = lower value 1 | locus YDL101C, strain DUN1, stronger effect = lower value 1.01 | locus YDL185W, strain tfp1, stronger effect = lower value 1.01 | locus YDL192W, strain arf1, stronger effect = lower value 0.99 | locus YDR101C, strain arx1, stronger effect = lower value 1.01 | locus YDR162C, strain NBP2, stronger effect = lower value 1.03 | locus YDR195W, strain ref2 0.873 | locus YDR318W, strain mcm21, stronger effect = lower value 0.992 | locus YDR388W, stronger effect = lower value 0.997 | locus YDR502C, strain sam2, stronger effect = lower value 0.991 | locus YEL061C, strain CIN8, stronger effect = lower value 1 | locus YER110C, stronger effect = lower value 0.991 | locus YER155C, strain BEM2, stronger effect = lower value 1 | locus YER167W, strain BCK2, stronger effect = lower value 1.02 | locus YGL078C, strain dbp3, stronger effect = lower value 0.982 | locus YGL086W, strain mad1, stronger effect = lower value 0.989 | locus YGL248W, strain PDE1, stronger effect = lower value 1 | locus YGR078C, strain PAC10, stronger effect = lower value 1.01 | locus YGR135W, strain pre9, stronger effect = lower value 0.991 | locus YGR252W, strain gcn5, stronger effect = lower value 0.977 | locus YHR013C, strain ard1, stronger effect = lower value 0.953 | locus YHR030C, strain SLT2, stronger effect = lower value 1.01 | locus YHR079C, strain IRE1 (second series), stronger effect = lower value 0.991 | locus YHR094C, strain hxt1, stronger effect = lower value 0.995 | locus YHR129C, strain ARP1, stronger effect = lower value 1.01 | locus YHR200W, strain rpn10, stronger effect = lower value 0.998 | locus YIL066C, strain RNR3, stronger effect = lower value 1.03 | locus YIL073C, strain SPO22, stronger effect = lower value 1.01 | locus YIL125W, strain kgd1, stronger effect = lower value 0.992 | locus YIR030C, strain dcg1, stronger effect = lower value 0.988 | locus YJL095W, strain BCK1, stronger effect = lower value 0.998 | locus YJL134W, strain LCB3, stronger effect = lower value 1.01 | locus YJL168C, strain set2, stronger effect = lower value 0.988 | locus YJL187C, strain SWE1 (second series), stronger effect = lower value 1.01 | locus YJR043C, strain POL32, stronger effect = lower value 1.03 | locus YKL009W, strain mrt4, stronger effect = lower value 0.978 | locus YKL068W, stronger effect = lower value 0.992 | locus YKL085W, strain MDH1 (second series), stronger effect = lower value 0.99 | locus YKL085W, strain MDH1, stronger effect = lower value 0.99 | locus YKL190W, strain CNB1, stronger effect = lower value 1.01 | locus YKR001C, strain vps1, stronger effect = lower value 0.985 | locus YLR039C, strain RIC1, stronger effect = lower value 1.03 | locus YLR058C, strain SHM2, stronger effect = lower value 1.01 | locus YLR102C, strain apc9, stronger effect = lower value 0.991 | locus YLR262C, strain YPT6, stronger effect = lower value 1.09 | locus YLR268W, strain sec22, stronger effect = lower value 1.01 | locus YLR330W, strain CHS5, stronger effect = lower value 1.01 | locus YLR342W, strain FKS1 (second series), stronger effect = lower value 1.02 | locus YLR371W, strain rom2, stronger effect = lower value 0.986 | locus YLR418C, strain cdc73, stronger effect = lower value 0.978 | locus YML016C, strain PPZ1, stronger effect = lower value 1.01 | locus YML032C, strain rad52, stronger effect = lower value 1.01 | locus YML124C, strain tub3, stronger effect = lower value 0.988 | locus YMR078C, strain ctf18, stronger effect = lower value 0.996 | locus YMR223W, strain ubp8, stronger effect = lower value 0.998 | locus YMR307W, strain GAS1, stronger effect = lower value 1.07 | locus YNL067W, strain RPL9B, stronger effect = lower value 0.997 | locus YNL128W, strain TEP1, stronger effect = lower value 1.01 | locus YNL153C, strain GIM3, stronger effect = lower value 0.998 | locus YNL233W, strain BNI4, stronger effect = lower value 1.01 | locus YNL250W, strain rad50, stronger effect = lower value 0.998 | locus YNL271C, strain bni1, stronger effect = lower value 0.994 | locus YNL298W, strain CLA4, stronger effect = lower value 0.994 | locus YNL307C, strain MCK1, stronger effect = lower value 0.994 | locus YNR052C, strain pop2, stronger effect = lower value 0.993 | locus YOL012C, strain htz1 0.902 | locus YOL147C, strain pex11, stronger effect = lower value 0.998 | locus YOR061W, strain CKA2, stronger effect = lower value 1.02 | locus YOR069W, strain VPS5, stronger effect = lower value 1.01 | locus YOR136W, strain idh2, stronger effect = lower value 1.02 | locus YOR144C, strain elg1, stronger effect = lower value 0.991 | locus YOR184W, strain ser1, stronger effect = lower value 0.995 | locus YOR316C, strain cot1, stronger effect = lower value 0.996 | locus YPL241C, strain CIN2, stronger effect = lower value 1.01 | locus YPR119W, strain clb2, stronger effect = lower value 0.989 | locus YPR141C, strain kar3, stronger effect = lower value 0.991 | locus YPR163C, strain tif3, stronger effect = lower value 1.01 | locus YPR167C, strain met16, stronger effect = lower value 0.989 | strain wtn01, stronger effect = lower value 1.01
active: locus YAL021C, strain ccr4, stronger effect = lower value 0.241 | locus YAL026C, strain drs2, stronger effect = lower value 0.376 | locus YAL030W, strain snc1, stronger effect = lower value 0.69 | locus YBL061C, strain skt5, stronger effect = lower value 0.548 | locus YBR009C, strain hhf1, stronger effect = lower value 0.667 | locus YBR023C, strain chs3, stronger effect = lower value 0.479 | locus YBR171W, strain sec66, stronger effect = lower value 0.753 | locus YBR231C, strain swc5, stronger effect = lower value 0.479 | locus YBR279W, strain paf1, stronger effect = lower value 0.838 | locus YCL011C, strain gbp2, stronger effect = lower value 0.67 | locus YCL016C, strain dcc1, stronger effect = lower value 0.695 | locus YCL069W, strain vba3, stronger effect = lower value 0.751 | locus YCR088W, strain abp1, stronger effect = lower value 0.781 | locus YDL005C, strain med2, stronger effect = lower value 0.879 | locus YDL040C, strain nat1, stronger effect = lower value 0.795 | locus YDR001C, strain nth1, stronger effect = lower value 0.787 | locus YDR069C, strain doa4, stronger effect = lower value 0.399 | locus YDR137W, strain rgp1, stronger effect = lower value 0.255 | locus YDR159W, strain sac3, stronger effect = lower value 0.789 | locus YDR297W, strain sur2, stronger effect = lower value 0.697 | locus YDR334W, strain swr1, stronger effect = lower value 0.424 | locus YDR335W, strain msn5, stronger effect = lower value 0.737 | locus YDR392W, strain spt3, stronger effect = lower value 0.567 | locus YEL003W, strain gim4, stronger effect = lower value 0.675 | locus YEL037C, strain rad23, stronger effect = lower value 0.734 | locus YEL061C, strain CIN8 (second series), stronger effect = lower value 0.814 | locus YER015W, strain faa2, stronger effect = lower value 0.493 | locus YER016W, strain bim1, stronger effect = lower value 0.705 | locus YER111C, strain swi4, stronger effect = lower value 0.708 | locus YER155C, strain BEM2 (second series), stronger effect = lower value 0.696 | locus YFR010W, strain ubp6, stronger effect = lower value 0.539 | locus YGL167C, strain pmr1, stronger effect = lower value 0.814 | locus YGL173C, strain kem1, stronger effect = lower value 0.286 | locus YGL227W, strain vid30, stronger effect = lower value 0.83 | locus YGL240W, strain doc1, stronger effect = lower value 0.667 | locus YGL253W, strain hxk2, stronger effect = lower value 0.638 | locus YHR027C, strain rpn1, stronger effect = lower value 0.401 | locus YHR142W, strain chs7, stronger effect = lower value 0.451 | locus YJL092W, strain hpr5, stronger effect = lower value 0.774 | locus YJL095W, strain BCK1 (second series), stronger effect = lower value 0.236 | locus YJL115W, strain asf1, stronger effect = lower value 0.816 | locus YJL129C, strain trk1, stronger effect = lower value 0.52 | locus YJL154C, strain vps35, stronger effect = lower value 0.782 | locus YJL164C, strain tpk1, stronger effect = lower value 0.545 | locus YJL166W, strain qcr8, stronger effect = lower value 0.596 | locus YKL160W, strain elf1, stronger effect = lower value 0.869 | locus YKR026C, strain gcn3, stronger effect = lower value 0.81 | locus YKR091W, strain srl3, stronger effect = lower value 0.757 | locus YLL001W, strain dnm1, stronger effect = lower value 0.722 | locus YLL026W, stronger effect = lower value 0.758 | locus YLL041C, strain sdh2, stronger effect = lower value 0.765 | locus YLR027C, strain aat2, stronger effect = lower value 0.751 | locus YLR221C, strain rsa3, stronger effect = lower value 0.668 | locus YLR258W, strain gsy2, stronger effect = lower value 0.685 | locus YLR262C, strain YPT6 (second series), stronger effect = lower value 0.185 | locus YLR320W, strain mms22, stronger effect = lower value 0.515 | locus YLR342W, strain FKS1, stronger effect = lower value 0.532 | locus YLR357W, strain rsc2, stronger effect = lower value 0.563 | locus YLR370C, strain arc18, stronger effect = lower value 0.577 | locus YLR384C, strain iki3, stronger effect = lower value 0.731 | locus YML120C, strain ndi1, stronger effect = lower value 0.768 | locus YMR058W, strain fet3, stronger effect = lower value 0.459 | locus YMR125W, strain sto1, stronger effect = lower value 0.803 | locus YMR129W, stronger effect = lower value 0.756 | locus YMR205C, strain PFK2, stronger effect = lower value 0.522 | locus YMR231W, strain pep5, stronger effect = lower value 0.641 | locus YNL071W, strain lat1, stronger effect = lower value 0.748 | locus YNL209W, strain ssb2, stronger effect = lower value 0.29 | locus YNL248C, strain rpa49, stronger effect = lower value 0.66 | locus YNL322C, strain KRE1 (second series), stronger effect = lower value 0.812 | locus YNR049C, strain mso1, stronger effect = lower value 0.785 | locus YOR001W, strain rrp6, stronger effect = lower value 0.683 | locus YOR070C, strain gyp1, stronger effect = lower value 0.71 | locus YOR080W, strain dia2, stronger effect = lower value 0.759 | locus YOR083W, strain WHI5, stronger effect = lower value 0.57 | locus YOR106W, strain vam3, stronger effect = lower value 0.307 | locus YOR265W, strain rbl2, stronger effect = lower value 0.683 | locus YOR270C, strain vph1, stronger effect = lower value 0.387 | locus YOR290C, strain snf2, stronger effect = lower value 0.578 | locus YPL051W, strain arl3, stronger effect = lower value 0.416 | locus YPL078C, strain atp4, stronger effect = lower value 0.76 | locus YPL106C, strain sse1, stronger effect = lower value 0.536 | locus YPL240C, strain hsp82, stronger effect = lower value 0.74
